The record followed here is PubChem BioAssay (NCI).

The panel holds about 83,000 compounds, 20% with a hit somewhere; the sample as a whole holds those more often.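 48-hour exposure, single concentration, 96-well plates; percent growth endpoint where 0 means no net growth. Active: below 10.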 Unmarked numbers belong to inactive results. Active and inactive are the calls of the source.

The subject of this assay is HL-60(TB) leukemia. The experiment in a line: NCI-60 one-dose screen, 48 h (100 = growth as untreated, 0 = no growth, -100 = all killed). The note with it: 10 µM unless noted.
For the compound `O=C1/C(=C/c2ccc([N+](=O)[O-])cc2)COc2ccc(O)cc21`, the growth was 50.9%.

For the compound `COc1cc2c(c(OC)c1OC)C(=O)CC(c1cccc(C(=O)Nc3ccccc3Br)c1)O2` (stereo not given), the growth is 76.5%.

Consider `COc1ccc(-c2cc(-c3cc(OC)ccc3O)[nH]c(=O)c2C#N)cc1`, for which the growth is 16.9%.

As for `Brc1ccc(C2CC(c3cccc(Nc4ccncc4)c3)=NN2c2ccccc2)cc1` (stereo not given), the growth was 56.9%.

Turning to `C/C(=C(/c1ccc(O)cc1)c1ccc(OCCN(C)C)cc1)c1ccccc1`, the growth is 76%.

On to `CC/C(C)=C(\C)C(=O)O`, for which the growth was 100%.

In the case of `Cc1ccc(C(=O)NC2c3ccccc3Oc3ccccc32)cc1`, the growth is -3.42% (active).

For `CCN(CC)P(=O)(N(CC)CC)N(CCCSC/C=C(\C)CC/C=C(\C)CCC=C(C)C)CCCN1CCN(C)CC1`, the growth is 83.3%.

As to `COc1cc(NC(C)CCCNC(=O)CCC(=O)NCCCNCCCCCCCCNCCCNC(=O)CCC(=O)NCCCC(C)Nc2cc(OC)cc3cccnc23)c2ncccc2c1` (stereo not given), the growth was 56.5%.

As for `COc1cc2cc(NCc3cccc(Cl)c3)nc(C)c2cc1OC`, the growth is 14.5%.

Take `Cc1c(NCc2nnc3n(Cc4ccccc4)c(=O)c4c5c(sc4n23)CCCC5)c(=O)n(-c2ccccc2)n1C`: the growth is 80%.

Consider `CCCCn1c(Cc2ccc(Cl)cc2)nc2cc(OC)c(OC)cc2c1=O`, for which the growth is 53.7%.

As for `Cc1c(O)nc(N)[nH]c1=O`, the growth is 137%.

As for `C=C(C)[C@@H]1CC[C@]2(C(=O)OC)CC[C@]3(C)[C@H](CC[C@@H]4[C@@](C)(CCc5nn[nH]n5)[C@H](C(=C)C)CC[C@]43C)[C@@H]12`, the growth is -11% [100 µM] (active).

Consider `COc1ccc(-c2c(NC(=O)Nc3ccc(Cl)c(C(F)(F)F)c3)cnn2-c2ccc(S(N)(=O)=O)cc2)cc1`, for which the growth is -15% (active).

On to `Cc1ccsc1/C=C/C1=NCCCN1C`, for which the growth is 126%.

With `OC1Cc2ccccc2C1`, the growth was 100%.

As for `CSCC[C@@H]1C(=O)N(C)[C@H](C(C)(C)C)N1C(=O)c1ccccc1`, the growth is 110%.

Turning to `CC(C)(C)CC(C)(C)c1ccc(OCCOCC[N+](C)(C)Cc2ccccc2)cc1`, the growth is -63.5% (active).

For the compound `CN(C)CCN1C(=O)c2cccc3c(-c4ccc5ncn(C6CCCCC6)c5c4)ccc(c23)C1=O`, the growth is 13.8%.

Regarding `CCCCCCCCCCCCCC[n+]1cccc(C(N)=O)c1`, the growth is -55.9% (active).

For `COc1ccc2cc(-c3cc(OC)c(OC)c(OC)c3)c(=O)oc2c1`, the growth was 55.3%.

Turning to `CCOC(=O)/C=C1\S/C(=N\Nc2cc(=O)[nH]c3ccc(Br)cc23)N(c2ccccc2)C1=O`, the growth was -12.1% (active).

With `Oc1ccc(N=Cc2ccc(OCc3ccccc3)cc2)cc1`, the growth is 104%.

As for `N#CCCOc1ccccc1`, the growth is 88.7%.

For `CCCCCCCCCCNC(=O)CI`, the growth is 19.3%.

`O=C(O)CCCN1C(=O)CSC1=S`: the growth was 103%.

In the case of `COc1cc(-c2csc(NC(=O)Nc3cc(C(F)(F)F)cc(C(F)(F)F)c3)n2)cc(OC)c1OC`, the growth is 12%.

For `CC1CCCN(CCCCCOc2ccc3oc4ccc(Cl)cc4c(=O)c3c2)C1` (stereo not given), the growth is 48.6%.

As to `C=C(CN=[N+]=[N-])[C@@H]1CC[C@]2(C)[C@H](CC[C@@H]3[C@H]4[C@H]5OC(=O)[C@@]4(CCC5(C)C)CC[C@]32C)[C@@]1(C)CCC#N`, the growth was 22.7% [100 µM].

Take `Nc1cc2c(cc1Br)-c1c(C(=O)O)cccc1C2O` (stereo not given): the growth is 77.8%.

As for `O=C1Nc2ccc(Br)cc2C12CC(c1ccccc1)=NN2` (stereo not given), the growth was -4.96% (active).

Regarding `CCCCCCCCCCCCCCCC(=O)OCC1OC(n2cnc3c(=S)nc(N)[nH]c32)C(OC(=O)CCCCCCCCCCCCCCC)C1OC(=O)CCCCCCCCCCCCCCC` (stereo not given), the growth was 86%.

As for `C=C(c1ccc(C(=O)NCCCn2ccnc2)cc1)c1cc2c(cc1C)C(C)(C)CCC2(C)C`, the growth is -47.5% (active).

Turning to `CSc1nn2c(-c3cc4cc(Br)ccc4oc3=O)ccnc2c1C#N`, the growth is 102%.

Consider `CCOC(=O)C/C(=N\Nc1cc(=O)[nH]c2ccc(Br)cc12)C(=O)OCC`, for which the growth is -7.84% (active).

Regarding `O=C(Nc1ccc(-n2cc(-c3ccncc3)c(-c3ccc(O)c(Cl)c3)n2)cc1)c1cc(C(F)(F)F)cc(C(F)(F)F)c1`, the growth was 84.4%.

With `NC(CCl)=NCC12CC3CC(CC(C3)C1)C2`, the growth is -30.2% (active).

As for `Nc1nc(I)c2ncn(C3OC(CO)C(O)C3O)c2n1` (stereo not given), the growth was 99.4%.

Turning to `COc1ccc(-c2nn(-c3ccccc3)cc2/C=C2\SC(=S)N(CCc3ccc(O)cc3)C2=O)cc1`, the growth was 84%.
